Several values for one entry are separate records, joined by “and”; a condition that tells them apart may be missing. Equal entries are not always repeated. The whole screen tested about 5,500 compounds, of which about 2,000 (36%) were called active. Not shown: some 18% with an inconclusive outcome. Rule as the data show it: active = normalized growth mostly below about 0.91 (no sharp cut-off); inconclusive = no clear call, values can overlap the other calls; inactive = mostly above about 0.92. This is one part of the list.
Assay: chemical genetic growth profiling, strain panel (AID 1159580);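 also: tested at 20 µM; growth read once vehicle control cultures reached saturation at 30 °C; 1 = growth at the plate median or of vehicle wells; lower values mean less growth of the strain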
Conditions: S. cerevisiae deletion strains, growth OD

Measured: normalized growth

CC(C)[N+](C)(CCC(C(N)=O)(c1ccccc1)c1ccccc1)C(C)C
inactive: locus YAL013W, strain DEP1, hits give low values 1.01 | locus YAL021C, strain ccr4, hits give low values 0.997 | locus YAL026C, strain drs2, hits give low values 0.999 | locus YAL030W, strain snc1, hits give low values 0.993 | locus YBL061C, strain skt5, hits give low values 0.992 | locus YBR009C, strain hhf1, hits give low values 0.994 | locus YBR021W, strain FUR4, hits give low values 1 | locus YBR023C, strain chs3, hits give low values 0.979 | locus YBR171W, strain sec66, hits give low values 0.987 | locus YBR229C, strain ROT2, hits give low values 1.01 | locus YBR231C, strain swc5, hits give low values 0.991 | locus YBR279W, strain paf1, hits give low values 0.97 | locus YCL011C, strain gbp2, hits give low values 0.966 | locus YCL016C, strain dcc1, hits give low values 0.953 | locus YCL029C, strain bik1, hits give low values 1 | locus YCL061C, strain MRC1, hits give low values 0.97 | locus YCL069W, strain vba3, hits give low values 0.993 | locus YCR088W, strain abp1, hits give low values 0.986 | locus YDL005C, strain med2, hits give low values 0.996 | locus YDL035C, strain GPR1, hits give low values 1.01 | locus YDL040C, strain nat1, hits give low values 0.996 | locus YDL074C, strain BRE1, hits give low values 1.01 | locus YDL101C, strain DUN1, hits give low values 1.01 | locus YDL185W, strain tfp1, hits give low values 0.996 | locus YDL192W, strain arf1, hits give low values 1 | locus YDR001C, strain nth1, hits give low values 0.987 | locus YDR069C, strain doa4, hits give low values 1 | locus YDR101C, strain arx1, hits give low values 0.999 | locus YDR137W, strain rgp1, hits give low values 0.987 | locus YDR150W, strain NUM1, hits give low values 1.01 | locus YDR159W, strain sac3, hits give low values 0.997 | locus YDR162C, strain NBP2, hits give low values 1 | locus YDR195W, strain ref2 1.02 | locus YDR297W, strain sur2, hits give low values 0.991 | locus YDR318W, strain mcm21, hits give low values 0.999 | locus YDR334W, strain swr1, hits give low values 0.981 | locus YDR335W, strain msn5, hits give low values 0.99 | locus YDR388W, hits give low values 1 | locus YDR392W, strain spt3, hits give low values 0.9 | locus YDR502C, strain sam2, hits give low values 0.986 | locus YEL003W, strain gim4, hits give low values 1.01 | locus YEL037C, strain rad23, hits give low values 0.987 | locus YEL061C, strain CIN8 (second series), hits give low values 0.988 | locus YEL061C, strain CIN8, hits give low values 0.999 | locus YER015W, strain faa2, hits give low values 0.995 | locus YER016W, strain bim1, hits give low values 0.998 | locus YER110C, hits give low values 1 | locus YER111C, strain swi4, hits give low values 0.981 | locus YER155C, strain BEM2 (second series), hits give low values 1 | locus YER155C, strain BEM2, hits give low values 1.02 | locus YER167W, strain BCK2, hits give low values 0.999 | locus YFR010W, strain ubp6, hits give low values 0.986 | locus YGL078C, strain dbp3, hits give low values 0.996 | locus YGL086W, strain mad1, hits give low values 1 | locus YGL167C, strain pmr1, hits give low values 0.989 | locus YGL173C, strain kem1, hits give low values 0.998 | locus YGL227W, strain vid30, hits give low values 0.98 | locus YGL240W, strain doc1, hits give low values 1 | locus YGL248W, strain PDE1, hits give low values 1 | locus YGL253W, strain hxk2, hits give low values 0.983 | locus YGR135W, strain pre9, hits give low values 0.978 | locus YGR252W, strain gcn5, hits give low values 0.896 | locus YHR013C, strain ard1, hits give low values 0.961 | locus YHR027C, strain rpn1, hits give low values 0.997 | locus YHR030C, strain SLT2, hits give low values 0.998 and 1 | locus YHR079C, strain IRE1 (second series), hits give low values 0.998 | locus YHR079C, strain IRE1, hits give low values 0.994 | locus YHR094C, strain hxt1, hits give low values 0.995 | locus YHR129C, strain ARP1, hits give low values 1.01 | locus YHR142W, strain chs7, hits give low values 0.939 | locus YHR200W, strain rpn10, hits give low values 1 | locus YIL066C, strain RNR3, hits give low values 1.01 | locus YIL073C, strain SPO22, hits give low values 0.988 | locus YIL125W, strain kgd1, hits give low values 0.993 | locus YIR030C, strain dcg1, hits give low values 1.02 | locus YJL092W, strain hpr5, hits give low values 0.986 | locus YJL095W, strain BCK1 (second series), hits give low values 0.988 | locus YJL095W, strain BCK1, hits give low values 1.01 | locus YJL115W, strain asf1, hits give low values 0.993 | locus YJL129C, strain trk1, hits give low values 0.991 | locus YJL134W, strain LCB3, hits give low values 1.02 | locus YJL154C, strain vps35, hits give low values 1 | locus YJL164C, strain tpk1, hits give low values 0.987 | locus YJL166W, strain qcr8, hits give low values 0.972 | locus YJL168C, strain set2, hits give low values 0.99 | locus YJL187C, strain SWE1 (second series), hits give low values 1.01 | locus YJL187C, strain SWE1, hits give low values 1 | locus YJR043C, strain POL32, hits give low values 1.01 | locus YJR066W, strain TOR1, hits give low values 0.943 | locus YKL009W, strain mrt4, hits give low values 1 | locus YKL068W, hits give low values 0.998 | locus YKL085W, strain MDH1 (second series), hits give low values 0.995 | locus YKL085W, strain MDH1, hits give low values 0.995 | locus YKL160W, strain elf1, hits give low values 0.961 | locus YKL190W, strain CNB1, hits give low values 0.98 | locus YKR001C, strain vps1, hits give low values 0.997 | locus YKR026C, strain gcn3, hits give low values 0.998 | locus YKR091W, strain srl3, hits give low values 0.992 | locus YLL001W, strain dnm1, hits give low values 0.96 | locus YLL026W, hits give low values 0.99 | locus YLL041C, strain sdh2, hits give low values 0.995 | locus YLR027C, strain aat2, hits give low values 0.994 | locus YLR039C, strain RIC1, hits give low values 1.07 | locus YLR058C, strain SHM2, hits give low values 1.01 | locus YLR102C, strain apc9, hits give low values 0.999 | locus YLR113W, strain HOG1, hits give low values 1.04 | locus YLR221C, strain rsa3, hits give low values 0.972 | locus YLR258W, strain gsy2, hits give low values 0.98 | locus YLR262C, strain YPT6 (second series), hits give low values 1 | locus YLR262C, strain YPT6, hits give low values 1.03 | locus YLR268W, strain sec22, hits give low values 0.987 | locus YLR320W, strain mms22, hits give low values 0.971 | locus YLR330W, strain CHS5, hits give low values 1.01 | locus YLR342W, strain FKS1 (second series), hits give low values 1.02 | locus YLR342W, strain FKS1, hits give low values 0.994 | locus YLR357W, strain rsc2, hits give low values 0.971 | locus YLR370C, strain arc18, hits give low values 0.975 | locus YLR371W, strain rom2, hits give low values 0.981 | locus YLR384C, strain iki3, hits give low values 0.991 | locus YLR418C, strain cdc73, hits give low values 0.923 | locus YML016C, strain PPZ1, hits give low values 1.01 | locus YML032C, strain rad52, hits give low values 0.993 | locus YML120C, strain ndi1, hits give low values 0.946 | locus YML124C, strain tub3, hits give low values 0.993 | locus YMR058W, strain fet3, hits give low values 0.998 | locus YMR078C, strain ctf18, hits give low values 1 | locus YMR125W, strain sto1, hits give low values 0.978 | locus YMR129W, hits give low values 0.996 | locus YMR205C, strain PFK2, hits give low values 0.974 | locus YMR223W, strain ubp8, hits give low values 0.987 | locus YMR231W, strain pep5, hits give low values 1 | locus YMR307W, strain GAS1, hits give low values 0.9 | locus YNL067W, strain RPL9B, hits give low values 0.997 | locus YNL071W, strain lat1, hits give low values 0.983 | locus YNL128W, strain TEP1, hits give low values 1.01 | locus YNL153C, strain GIM3, hits give low values 1.01 | locus YNL183C, strain NPR1, hits give low values 0.964 | locus YNL209W, strain ssb2, hits give low values 0.986 | locus YNL233W, strain BNI4, hits give low values 1.01 | locus YNL248C, strain rpa49, hits give low values 0.992 | locus YNL250W, strain rad50, hits give low values 0.987 | locus YNL271C, strain bni1, hits give low values 1 | locus YNL298W, strain CLA4, hits give low values 1 | locus YNL307C, strain MCK1, hits give low values 0.988 | locus YNL322C, strain KRE1 (second series), hits give low values 0.966 | locus YNR049C, strain mso1, hits give low values 0.995 | locus YNR052C, strain pop2, hits give low values 0.995 | locus YOL012C, strain htz1 0.833 | locus YOL147C, strain pex11, hits give low values 1 | locus YOR001W, strain rrp6, hits give low values 1.03 | locus YOR061W, strain CKA2, hits give low values 1.01 | locus YOR069W, strain VPS5, hits give low values 1.01 | locus YOR070C, strain gyp1, hits give low values 1 | locus YOR080W, strain dia2, hits give low values 1 | locus YOR083W, strain WHI5, hits give low values 0.963 | locus YOR106W, strain vam3, hits give low values 0.976 | locus YOR136W, strain idh2, hits give low values 0.985 | locus YOR144C, strain elg1, hits give low values 1 | locus YOR184W, strain ser1, hits give low values 0.979 | locus YOR231W, strain MKK1, hits give low values 0.972 | locus YOR265W, strain rbl2, hits give low values 0.994 | locus YOR270C, strain vph1, hits give low values 0.984 | locus YOR290C, strain snf2, hits give low values 0.923 | locus YOR316C, strain cot1, hits give low values 1.01 | locus YPL051W, strain arl3, hits give low values 0.998 | locus YPL055C, strain LGE1, hits give low values 0.991 | locus YPL078C, strain atp4, hits give low values 0.974 | locus YPL106C, strain sse1, hits give low values 0.961 | locus YPL240C, strain hsp82, hits give low values 1 | locus YPL256C, strain CLN2, hits give low values 1 | locus YPR119W, strain clb2, hits give low values 0.991 | locus YPR141C, strain kar3, hits give low values 0.993 | locus YPR163C, strain tif3, hits give low values 0.998 | locus YPR167C, strain met16, hits give low values 0.979 | strain wtn01, hits give low values 0.98

Reference: PubChem BioAssay AID1159580 (chemical genetic matrix, 2015)
